A selection: hits, their analogues and other compounds. The true share with any hit is near 0.85%.
BLM inh: blocks DNA unwinding by human BLM helicase; P54132; AID 2528; Potency, µM (doses to about 56.1 µM), for inactives: at the top dose activity change, negative = inhibition, usual class: inhibitors; 350,000 compounds, 0.2% hits; recombinant BLM DNA unwinding, fluorescence dequenching;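 further: plate controls were vehicle for no effect and no enzyme for full effect; nearly all actives have a fitted effect of over 35% in size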
TDP1 inh: TDP1 (human) enzyme inhibition | Q9NUW8 | recombinant TDP1, AlphaScreen DNA substrate cleavage | Potency, µM (titrated, usually from 130 µM), for the others: at the top dose activity change, negative = inhibition, hits mostly inhibitors | 350,000 compounds, 0.28% hits | AID 485290; further: nearly all actives have a fitted effect of over 40% in size
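E. coli-derived human Tdp1, 1 nM final. Cpd preinc 15 min RT; substrate 15 nM final, 5 min RT; AS bead mix 10 ug/ml final, 10 min RT. Signal loss = tyrosine-FITC cleavage. No-enzyme wells = max signal.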
PGK inhibitor: inhibitors of T. brucei phosphoglycerate kinase | P07378 | PGK/GAPDH coupled, Kinase-Glo luminescence, 60 min | Potency, µM (highest dose often 57.5 µM), without a hit: at the top dose activity change, negative = inhibition, usual class: inhibitors | 380,000 compounds, 0.043% hits; further: nearly all actives have a fitted effect of over 60% in size
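Luminescent ATP detection (Kinase-Glo Plus) follows a 60-minute room-temperature incubation, with wells lacking PGK as controls. Buffer: 100 mM TEA (pH 7.6), 5 mM MgCl2, 0.01% Tween-20. Coupling enzyme GAPDH (100 nM final) supplies unstable 1,3-BPG in-well.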
APE1 inh: APE1 (human) endonuclease inhibition; recombinant APE1, TAMRA/BHQ-2 abasic DNA cleavage fluorescence; 350,000 compounds, 0.35% hits; Potency, µM (doses to about 65.8 µM), without a hit: top-dose activity change, negative = inhibition, usual class: inhibitors; AID 2517;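 further: plate controls were vehicle for no effect and reference inhibitor for full effect; nearly all actives have a fitted effect of over 55% in size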
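0.75 nM APE1 + cpd, 15 min RT; start w/ 50 nM TAMRA/BHQ-2 THF-abasic dsDNA; kinetic fluor 525/598 nm ×3 reads @60 s; Δ(read3−read1); normalized to DMSO and NSC13755 control wells.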
GLS inh: blocks human kidney-isoform glutaminase activity | Potency, µM (doses to about 45.5 µM), for the others: at the highest dose activity change, negative = inhibition, actives largely listed as inhibitors | GLS enzymatic activity, qHTS titration | O94925 | 410,000 compounds, 0.21% hits
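Compounds were pin-transferred onto hKGA, after which L-glutamine (1 mM solution) and a detection mix of glutamate oxidase, HRP and Amplex Red were added. Initial and 30 min RT fluorescence reads were collected.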
RECQ1 inh-1: blocks DNA unwinding by human RECQ1; P46063; RECQ1 DNA unwinding, red fluorescence kinetic read; Potency, µM (top dose mostly 57.3 µM), for the others: top-dose activity, negative = inhibition, most hits filed as inhibitors; 240,000 compounds, 0.54% hits;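 further: plate controls were vehicle for no effect and no enzyme for full effect; nearly all actives have a fitted effect of over 30% in size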
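50 nM RECQ1T1 preincubated 15 min with compound in Tris pH 8.0 buffer with MgCl2, DTT, Tween-20 and 2.5 ug/ml poly(dI-dC); started with 200 nM TAMRA/BHQ-2 forked duplex and 2 mM ATP. Unwinding read as fluorescence (525/598 nm), two reads 2 h apart.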
RECQ1 inh conf: confirmation of human RECQ1 helicase inhibitors | RECQ1 helicase DNA unwinding, fluorescence | Potency, µM (titrated, usually from 229 µM), without a hit: top-dose activity change, negative = inhibition, usual class: inhibitors | 610 compounds, 28% hits | AID 2708 | shares compounds with RECQ1 inh-1; further: nearly all actives have a fitted effect of over 45% in size
RECQ1 ADP FP: ADP displacement flagged in RECQ1 inhibitor counter-screen | shares compounds with RECQ1 inh-1 | ADP fluorescence polarization displacement counterscreen | Potency, µM (doses to about 228 µM), for the others: at the highest dose activity change, negative = inhibition, actives largely listed as inhibitors | 530 compounds, 27% hits | AID 2711; further: nearly all actives have a fitted effect of over 45% in size
RECQ1 inh-2: blocks human RECQ1 DNA unwinding; AID 504841; 1,100 compounds, 15% hits; recombinant RECQ1 DNA unwinding, red fluorescence; shares compounds with RECQ1 inh-1; Potency, µM (series often up to 119 µM), inactives show at the top dose activity, negative = inhibition, usual class: inhibitors; further: nearly all actives have a fitted effect of over 50% in size
Starred values were filed as active, the others as inactive; [ ] = remark or other dose. The call rests on the fitted dose curve; in most records, active means well fitted curve in the direction sought with a large enough effect; inconclusive means small, poorly fitted or top-dose-only effect, or another doubt; inactive means no such curve, though single readings can be large; an effect the other way counts as inactive or inconclusive. Unless noted, on the % scale 0 is the no-effect control and ±100 the full control effect; potency means the concentration at half of the fitted maximal effect.

O=C1OC2C(O)C(O)OC2C1O (configuration not stated) was read as GLS inh -3%.
O=C(O)C/C(=C\c1ccc(N2CCOCC2)c([N+](=O)[O-])c1)c1nc2ccccc2s1 was read as BLM inh -14%, TDP1 inh 3%, PGK inhibitor -8%, APE1 inh -2%, GLS inh 26%, RECQ1 inh-1 -20%, RECQ1 inh conf 112µM* and RECQ1 ADP FP inconclusive.
Screening Cc1ccc(S(=O)(=O)NCC(=O)N(CC(=O)NCC2CCCO2)Cc2ccco2)cc1 (configuration not stated) returned BLM inh -28%, TDP1 inh -8%, PGK inhibitor 10%, APE1 inh inconclusive, GLS inh 0%, RECQ1 inh-1 22µM* and RECQ1 inh-2 -14%.
Screening O=C1CC(c2ccco2)CC(O)=C1C=Nc1cc(Cl)ccc1O (configuration not stated) returned BLM inh -23%, TDP1 inh inconclusive, PGK inhibitor inconclusive, APE1 inh 7.1µM*, GLS inh inconclusive, RECQ1 inh-1 22µM* and RECQ1 inh-2 inconclusive.
For COc1ccc(/C=C2\SC(=Nc3ccccc3)NC2=O)cc1 the results were BLM inh -5%, TDP1 inh 0% and APE1 inh -18%.
Screening Cc1ccc(-n2c(Cc3cccn3C)nnc2SCC(=O)N2CCc3ccccc32)cc1 returned BLM inh -17%, TDP1 inh 10%, PGK inhibitor 5%, APE1 inh 9%, GLS inh -2%, RECQ1 inh-1 0.22µM*, RECQ1 inh conf 17%[114 µM], RECQ1 ADP FP 14%[91.9 µM] and RECQ1 inh-2 -9%.
Screening Cc1cccc(C)c1NC(=O)c1cc(S(N)(=O)=O)c(Cl)cc1O returned GLS inh -1%.
Screening NS(=O)(=O)c1ccc(CCNC(=O)CSc2nc3ccsc3c(=O)n2CCCCCC(=O)O)cc1 returned BLM inh -8%, TDP1 inh 5%, PGK inhibitor 3%, APE1 inh 13%, GLS inh 22%, RECQ1 inh-1 -1%, RECQ1 inh conf 14% and RECQ1 ADP FP -8%.
For CS(=O)(=O)c1ccc2nc(NC(=O)c3ccc(NS(=O)(=O)c4ccc(F)c(F)c4)cc3)sc2c1 the results were BLM inh -12%, TDP1 inh -1%, PGK inhibitor -4%, APE1 inh -6%, GLS inh 4%, RECQ1 inh-1 32µM* and RECQ1 inh-2 -21%.
Screening O=C1CSC(=S)N1N=Cc1c(O)ccc2ccccc12 returned PGK inhibitor -10% and GLS inh 26%.
For O=C(c1ccccc1)c1ccc(OCCOCCN2CCN(Cc3ccccc3)CC2)cc1 the results were BLM inh -9%, TDP1 inh -5%, PGK inhibitor -6%, APE1 inh 19%, GLS inh 2%, RECQ1 inh-1 inconclusive and RECQ1 inh-2 2%.
